Our source for the binding signal values is PMC7862700, “An all-to-all approach to the identification of sequence-specific readers for epigenetic DNA modifications on cytosine”.

Experiment in all cases: DAPPL (digital affinity profiling via proximity ligation, sequencing); 10 mM Tris-HCl pH 7.5, 50 mM NaCl, 1 mM DTT, 4% glycerol, room temperature, 30 min; GST-TFs on glutathione beads, 16-mer random dsDNA library, 0.1% formaldehyde crosslink after washing; high values mean tight binding
The target in one assay is T1, FEV (Homo sapiens, UniProt Q99581 1-238).
T1 sequence: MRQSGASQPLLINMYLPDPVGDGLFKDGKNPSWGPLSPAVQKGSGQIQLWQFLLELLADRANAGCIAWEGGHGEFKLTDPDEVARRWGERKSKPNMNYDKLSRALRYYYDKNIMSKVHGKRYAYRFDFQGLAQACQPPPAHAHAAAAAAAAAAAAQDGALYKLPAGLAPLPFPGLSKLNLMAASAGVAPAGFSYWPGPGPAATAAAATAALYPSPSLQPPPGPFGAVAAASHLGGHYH
Conditions: protein: recombinant; tags: N-terminal GST; dsDNA, one strand shown. The essentials:
(§1)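 In yeast, human transcription factors were expressed with a GST fusion, then pulled down on glutathione beads and given DNA barcodes. Pooled with a tag-only sample, they were exposed to 200 nmole of a 16-mer random double-stranded DNA library (Tris/NaCl/DTT/glycerol buffer, room temperature, 30 min), washed, crosslinked with 0.1% formaldehyde, proximity-ligated using BsaI/T4 ligase for 1 h at 37 °C, PCR-amplified and read on an Illumina NextSeq500. Each hexamer's frequency of reads for a factor, divided by the matching frequency for the tag-only sample, gives the binding signal.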

The target of the next assay is ETV5 (Homo sapiens, UniProt P41161 1-510). The settings on record: protein: recombinant; tags: N-terminal GST; dsDNA, one strand shown. The essentials: as §1
The target in the next assay is HSF1 (Homo sapiens, UniProt Q00613 1-529). Conditions: protein: recombinant; tags: N-terminal GST; chain copies: 3; dsDNA, one strand shown. In outline:
as §1

A further assay concerns the target T2, SPIC (Homo sapiens, UniProt Q8N5J4 1-248).
T2 sequence: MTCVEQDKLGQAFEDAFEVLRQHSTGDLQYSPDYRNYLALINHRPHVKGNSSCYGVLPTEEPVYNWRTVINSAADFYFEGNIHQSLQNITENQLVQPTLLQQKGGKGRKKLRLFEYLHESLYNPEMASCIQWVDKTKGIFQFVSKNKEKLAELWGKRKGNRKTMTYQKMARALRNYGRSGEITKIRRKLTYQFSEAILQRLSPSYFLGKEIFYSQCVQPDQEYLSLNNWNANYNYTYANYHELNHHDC
The settings on record: protein: recombinant; tags: N-terminal GST; dsDNA, one strand shown. The essentials:
as §1

Another assay has as its target ELF4 (Homo sapiens, UniProt Q99607 1-663). The settings on record: protein: recombinant; tags: N-terminal GST; dsDNA, one strand shown. The essentials:
as §1

The target in a further assay is T3, ELK4 (Homo sapiens, UniProt P28324-2 1-405).
T3 sequence: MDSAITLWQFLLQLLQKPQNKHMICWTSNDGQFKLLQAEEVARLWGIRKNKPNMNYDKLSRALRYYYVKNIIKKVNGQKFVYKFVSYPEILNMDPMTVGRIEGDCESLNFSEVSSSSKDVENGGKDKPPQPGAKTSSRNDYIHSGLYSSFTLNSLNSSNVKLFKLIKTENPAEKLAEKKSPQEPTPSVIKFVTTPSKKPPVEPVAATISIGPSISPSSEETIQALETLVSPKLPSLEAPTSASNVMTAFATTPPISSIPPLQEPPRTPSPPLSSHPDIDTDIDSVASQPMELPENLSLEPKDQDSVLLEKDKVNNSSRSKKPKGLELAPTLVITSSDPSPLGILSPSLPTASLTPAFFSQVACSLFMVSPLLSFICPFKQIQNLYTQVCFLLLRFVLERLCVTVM
Conditions: protein: recombinant; tags: N-terminal GST; dsDNA, one strand shown. In outline:
as §1

In another assay the target is T4, ETV2 (Homo sapiens, UniProt O00321 1-342).
T4 sequence: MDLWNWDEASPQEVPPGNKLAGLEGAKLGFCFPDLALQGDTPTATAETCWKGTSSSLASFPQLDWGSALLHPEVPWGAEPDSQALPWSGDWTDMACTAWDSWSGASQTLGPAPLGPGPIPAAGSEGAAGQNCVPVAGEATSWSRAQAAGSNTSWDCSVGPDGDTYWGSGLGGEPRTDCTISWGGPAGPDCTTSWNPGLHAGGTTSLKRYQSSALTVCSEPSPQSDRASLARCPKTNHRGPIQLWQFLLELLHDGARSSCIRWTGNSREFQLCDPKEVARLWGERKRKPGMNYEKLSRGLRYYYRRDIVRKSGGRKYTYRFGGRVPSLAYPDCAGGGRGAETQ
Conditions: protein: recombinant; tags: N-terminal GST; dsDNA, one strand shown. The essentials:
as §1

The target of another assay is T5, ELF3 (Homo sapiens, UniProt P78545 1-371).
T5 sequence: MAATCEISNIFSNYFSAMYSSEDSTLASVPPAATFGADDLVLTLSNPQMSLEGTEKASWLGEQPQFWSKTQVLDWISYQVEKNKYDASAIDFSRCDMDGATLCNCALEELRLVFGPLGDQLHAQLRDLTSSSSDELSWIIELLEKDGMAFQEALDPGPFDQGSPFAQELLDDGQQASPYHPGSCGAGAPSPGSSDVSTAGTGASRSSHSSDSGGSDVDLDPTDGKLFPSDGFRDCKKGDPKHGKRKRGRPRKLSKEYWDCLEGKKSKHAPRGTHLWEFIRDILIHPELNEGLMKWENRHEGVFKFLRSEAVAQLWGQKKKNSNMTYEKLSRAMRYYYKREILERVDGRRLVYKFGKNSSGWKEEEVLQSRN
The settings on record: protein: recombinant; tags: N-terminal GST; dsDNA, one strand shown. In outline:
as §1

The target in a further assay is CRX (Homo sapiens, UniProt O43186 1-299). The settings on record: protein: recombinant; tags: N-terminal GST; dsDNA, one strand shown. In outline:
as §1

A further assay addresses ETV1 (Homo sapiens, UniProt P50549 1-477). Conditions: protein: recombinant; tags: N-terminal GST; dsDNA, one strand shown. In outline: as §1
Another assay addresses T6, ERF (Homo sapiens, UniProt P50548 1-548).
T6 sequence: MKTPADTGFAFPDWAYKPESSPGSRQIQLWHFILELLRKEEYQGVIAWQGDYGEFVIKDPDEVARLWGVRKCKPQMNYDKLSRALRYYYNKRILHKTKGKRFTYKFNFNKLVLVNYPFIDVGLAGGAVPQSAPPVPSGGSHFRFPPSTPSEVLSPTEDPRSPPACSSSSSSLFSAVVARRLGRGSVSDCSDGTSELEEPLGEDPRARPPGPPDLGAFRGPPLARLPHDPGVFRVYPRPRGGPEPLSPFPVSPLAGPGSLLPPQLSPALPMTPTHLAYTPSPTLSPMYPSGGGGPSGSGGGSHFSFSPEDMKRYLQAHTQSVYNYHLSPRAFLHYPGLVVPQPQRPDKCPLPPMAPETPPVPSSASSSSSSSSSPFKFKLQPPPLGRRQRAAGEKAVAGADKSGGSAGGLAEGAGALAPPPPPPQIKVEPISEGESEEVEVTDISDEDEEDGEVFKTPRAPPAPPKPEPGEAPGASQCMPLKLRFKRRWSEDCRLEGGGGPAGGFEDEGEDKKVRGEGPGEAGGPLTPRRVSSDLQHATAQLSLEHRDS
The settings on record: protein: recombinant; tags: N-terminal GST; dsDNA, one strand shown. The essentials: as §1

Another assay concerns the target T7, ETV3L (Homo sapiens, UniProt Q6ZN32 1-361).
T7 sequence: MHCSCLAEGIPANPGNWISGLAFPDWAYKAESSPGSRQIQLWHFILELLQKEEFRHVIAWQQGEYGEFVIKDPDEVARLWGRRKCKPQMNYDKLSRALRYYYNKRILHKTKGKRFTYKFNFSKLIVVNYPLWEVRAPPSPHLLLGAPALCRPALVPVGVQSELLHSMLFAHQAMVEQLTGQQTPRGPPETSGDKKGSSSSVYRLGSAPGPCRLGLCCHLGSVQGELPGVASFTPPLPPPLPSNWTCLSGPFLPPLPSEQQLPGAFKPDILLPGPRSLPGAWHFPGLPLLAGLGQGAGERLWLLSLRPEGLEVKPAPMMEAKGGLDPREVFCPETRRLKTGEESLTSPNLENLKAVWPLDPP
Conditions: protein: recombinant; tags: N-terminal GST; dsDNA, one strand shown. The essentials:
as §1

The next assay addresses T8, ETS2 (Homo sapiens, UniProt P15036 1-469).
T8 sequence: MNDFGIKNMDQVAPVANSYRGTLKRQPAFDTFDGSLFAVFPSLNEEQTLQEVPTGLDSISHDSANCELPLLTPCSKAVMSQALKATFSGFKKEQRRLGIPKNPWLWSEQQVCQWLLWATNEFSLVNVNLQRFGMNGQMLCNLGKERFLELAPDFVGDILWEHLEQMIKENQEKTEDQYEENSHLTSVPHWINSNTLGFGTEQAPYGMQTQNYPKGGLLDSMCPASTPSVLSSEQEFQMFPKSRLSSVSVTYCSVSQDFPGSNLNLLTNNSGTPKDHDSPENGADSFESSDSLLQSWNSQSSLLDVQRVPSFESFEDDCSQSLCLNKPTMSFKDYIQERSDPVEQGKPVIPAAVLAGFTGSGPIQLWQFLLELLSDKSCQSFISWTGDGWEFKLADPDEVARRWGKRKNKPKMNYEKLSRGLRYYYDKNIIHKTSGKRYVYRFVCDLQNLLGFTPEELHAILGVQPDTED
The settings on record: protein: recombinant; tags: N-terminal GST; dsDNA, one strand shown. In outline: as §1

In another assay the target is T9, SPDEF (Homo sapiens, UniProt O95238 1-335).
T9 sequence: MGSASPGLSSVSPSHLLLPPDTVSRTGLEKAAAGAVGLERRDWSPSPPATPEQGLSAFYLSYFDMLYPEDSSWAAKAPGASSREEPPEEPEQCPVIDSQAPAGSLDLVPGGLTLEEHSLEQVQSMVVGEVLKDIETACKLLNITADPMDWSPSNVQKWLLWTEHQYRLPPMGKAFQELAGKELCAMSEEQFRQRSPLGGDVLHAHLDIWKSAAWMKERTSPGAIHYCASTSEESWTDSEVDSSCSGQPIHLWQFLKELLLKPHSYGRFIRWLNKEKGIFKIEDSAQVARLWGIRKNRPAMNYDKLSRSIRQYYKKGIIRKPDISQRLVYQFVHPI
Conditions: protein: recombinant; tags: N-terminal GST; dsDNA, one strand shown. The essentials:
as §1

For a further assay, the target named is T10, ETV7 (Homo sapiens, UniProt Q9Y603 1-341).
T10 sequence: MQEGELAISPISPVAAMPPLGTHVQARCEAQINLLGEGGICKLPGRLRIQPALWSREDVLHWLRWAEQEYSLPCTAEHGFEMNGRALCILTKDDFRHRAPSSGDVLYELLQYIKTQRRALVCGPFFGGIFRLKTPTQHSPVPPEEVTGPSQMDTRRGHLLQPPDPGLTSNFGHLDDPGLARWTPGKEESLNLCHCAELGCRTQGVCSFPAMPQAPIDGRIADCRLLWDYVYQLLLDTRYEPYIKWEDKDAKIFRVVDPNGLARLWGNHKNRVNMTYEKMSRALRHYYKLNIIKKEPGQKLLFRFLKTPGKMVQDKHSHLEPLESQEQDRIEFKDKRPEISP
Conditions: protein: recombinant; tags: N-terminal GST; dsDNA, one strand shown. The essentials: as §1

For a further assay, the target named is T11, ELF5 (Homo sapiens, UniProt Q9UKW6-2 1-255).
T11 sequence: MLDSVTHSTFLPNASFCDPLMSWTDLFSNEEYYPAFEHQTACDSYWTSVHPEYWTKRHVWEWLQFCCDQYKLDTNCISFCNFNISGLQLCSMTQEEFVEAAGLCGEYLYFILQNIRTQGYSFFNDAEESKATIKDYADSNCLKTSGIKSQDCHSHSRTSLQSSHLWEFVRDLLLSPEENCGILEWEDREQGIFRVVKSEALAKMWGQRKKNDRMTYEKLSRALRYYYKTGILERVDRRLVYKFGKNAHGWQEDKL
The settings on record: protein: recombinant; tags: N-terminal GST; dsDNA, one strand shown. In outline:
as §1

In the next assay the target is T12, ETV3 (Homo sapiens, UniProt P41162-2 1-143).
T12 sequence: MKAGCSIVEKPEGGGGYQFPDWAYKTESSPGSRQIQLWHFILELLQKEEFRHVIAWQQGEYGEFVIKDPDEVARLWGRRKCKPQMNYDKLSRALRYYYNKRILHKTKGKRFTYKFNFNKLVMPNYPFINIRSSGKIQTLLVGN
The settings on record: protein: recombinant; tags: N-terminal GST; dsDNA, one strand shown. The essentials:
as §1

For the next assay, the target named is ETV6 (Homo sapiens, UniProt P41212 1-452). Conditions: protein: recombinant; tags: N-terminal GST; dsDNA, one strand shown. In outline:
as §1

Chain of ELF4 (Q99607 whole entry): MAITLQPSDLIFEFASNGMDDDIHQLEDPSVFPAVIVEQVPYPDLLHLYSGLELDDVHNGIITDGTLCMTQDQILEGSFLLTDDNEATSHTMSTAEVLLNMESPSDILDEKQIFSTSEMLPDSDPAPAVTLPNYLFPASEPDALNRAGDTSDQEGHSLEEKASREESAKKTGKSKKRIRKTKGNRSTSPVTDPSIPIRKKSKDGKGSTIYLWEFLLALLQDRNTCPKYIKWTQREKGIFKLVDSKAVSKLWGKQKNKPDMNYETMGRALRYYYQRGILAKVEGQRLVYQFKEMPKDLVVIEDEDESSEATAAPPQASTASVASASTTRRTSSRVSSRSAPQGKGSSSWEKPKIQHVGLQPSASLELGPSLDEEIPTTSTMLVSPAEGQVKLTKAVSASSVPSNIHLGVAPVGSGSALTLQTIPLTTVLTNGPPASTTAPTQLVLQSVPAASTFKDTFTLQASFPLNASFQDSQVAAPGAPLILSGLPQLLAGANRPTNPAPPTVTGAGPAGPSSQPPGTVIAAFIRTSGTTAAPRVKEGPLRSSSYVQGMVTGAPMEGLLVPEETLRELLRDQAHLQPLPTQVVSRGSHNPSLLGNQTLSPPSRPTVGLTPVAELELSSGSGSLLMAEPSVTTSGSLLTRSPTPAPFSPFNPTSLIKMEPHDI
Chain of ETV1 (P50549 whole entry): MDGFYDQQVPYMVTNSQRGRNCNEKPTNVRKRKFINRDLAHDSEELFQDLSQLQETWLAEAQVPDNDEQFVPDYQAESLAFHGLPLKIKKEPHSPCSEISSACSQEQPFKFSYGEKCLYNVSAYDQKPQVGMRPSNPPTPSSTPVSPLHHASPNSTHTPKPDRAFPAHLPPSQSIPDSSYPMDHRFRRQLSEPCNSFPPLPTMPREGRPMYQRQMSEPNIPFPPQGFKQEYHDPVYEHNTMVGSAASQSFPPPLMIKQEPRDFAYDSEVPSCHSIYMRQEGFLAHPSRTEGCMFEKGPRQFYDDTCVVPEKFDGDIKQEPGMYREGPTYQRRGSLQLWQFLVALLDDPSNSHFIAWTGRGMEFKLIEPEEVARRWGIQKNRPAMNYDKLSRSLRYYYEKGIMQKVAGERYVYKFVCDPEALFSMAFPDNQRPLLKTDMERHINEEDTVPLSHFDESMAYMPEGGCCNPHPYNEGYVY
Chain of ETV5 (P41161 whole entry): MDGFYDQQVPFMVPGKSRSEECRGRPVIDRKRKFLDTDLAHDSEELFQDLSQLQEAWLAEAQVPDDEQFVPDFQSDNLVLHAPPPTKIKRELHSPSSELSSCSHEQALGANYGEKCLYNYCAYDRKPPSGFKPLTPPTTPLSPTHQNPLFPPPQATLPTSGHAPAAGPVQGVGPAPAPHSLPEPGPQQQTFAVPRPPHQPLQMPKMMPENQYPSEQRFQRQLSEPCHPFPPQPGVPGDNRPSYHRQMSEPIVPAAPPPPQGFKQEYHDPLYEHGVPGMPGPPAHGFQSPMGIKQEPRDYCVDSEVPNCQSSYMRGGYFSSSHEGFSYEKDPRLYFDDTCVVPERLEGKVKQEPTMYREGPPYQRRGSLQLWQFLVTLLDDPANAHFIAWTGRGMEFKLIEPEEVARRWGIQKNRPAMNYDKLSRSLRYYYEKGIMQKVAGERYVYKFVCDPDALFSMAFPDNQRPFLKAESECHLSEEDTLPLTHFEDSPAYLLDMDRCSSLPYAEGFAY
Chain of CRX (O43186 whole entry): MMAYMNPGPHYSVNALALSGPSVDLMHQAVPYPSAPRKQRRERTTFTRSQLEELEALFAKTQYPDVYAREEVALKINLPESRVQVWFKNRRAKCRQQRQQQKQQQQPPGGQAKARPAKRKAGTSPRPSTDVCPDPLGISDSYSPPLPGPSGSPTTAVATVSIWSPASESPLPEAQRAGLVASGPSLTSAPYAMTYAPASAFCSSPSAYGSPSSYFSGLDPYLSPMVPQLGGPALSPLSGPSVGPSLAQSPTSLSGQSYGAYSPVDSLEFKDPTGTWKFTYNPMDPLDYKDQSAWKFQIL
Chain of ETV6 (P41212 whole entry): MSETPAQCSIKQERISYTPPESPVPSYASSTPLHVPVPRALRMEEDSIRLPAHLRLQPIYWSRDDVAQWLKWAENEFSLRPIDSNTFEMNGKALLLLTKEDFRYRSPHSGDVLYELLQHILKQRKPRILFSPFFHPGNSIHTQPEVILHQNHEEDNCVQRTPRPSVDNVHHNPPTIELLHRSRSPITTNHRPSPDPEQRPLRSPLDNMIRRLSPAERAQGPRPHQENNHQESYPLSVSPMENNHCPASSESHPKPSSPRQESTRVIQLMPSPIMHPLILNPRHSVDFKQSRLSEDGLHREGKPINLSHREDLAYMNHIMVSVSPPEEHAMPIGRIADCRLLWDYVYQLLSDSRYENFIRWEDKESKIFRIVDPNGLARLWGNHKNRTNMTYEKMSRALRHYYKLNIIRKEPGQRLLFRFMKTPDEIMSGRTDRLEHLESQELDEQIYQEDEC
Chain of HSF1 (Q00613 whole entry): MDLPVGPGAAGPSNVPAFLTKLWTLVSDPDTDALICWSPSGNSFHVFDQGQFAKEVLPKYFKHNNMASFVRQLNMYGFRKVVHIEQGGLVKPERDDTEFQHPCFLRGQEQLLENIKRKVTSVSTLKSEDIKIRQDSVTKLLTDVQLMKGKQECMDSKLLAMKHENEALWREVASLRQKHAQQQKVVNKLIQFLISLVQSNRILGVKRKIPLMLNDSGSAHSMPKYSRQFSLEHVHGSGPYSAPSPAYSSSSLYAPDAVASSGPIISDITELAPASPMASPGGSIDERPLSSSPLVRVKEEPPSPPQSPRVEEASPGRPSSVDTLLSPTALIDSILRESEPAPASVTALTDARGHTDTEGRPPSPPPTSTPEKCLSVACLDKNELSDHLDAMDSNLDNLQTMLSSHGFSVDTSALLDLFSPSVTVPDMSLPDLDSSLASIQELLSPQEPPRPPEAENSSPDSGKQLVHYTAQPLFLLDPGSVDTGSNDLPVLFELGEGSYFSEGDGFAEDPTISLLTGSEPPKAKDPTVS

With AATTCC, the binding signal in the assay with FEV was 2.05 fold enrichment (6-mer frequency, TF over GST control); in the assay with ETV5 it was 2.1 fold enrichment (6-mer frequency, TF over GST control); in the assay with HSF1, 2.07 fold enrichment (6-mer frequency, TF over GST control); in the assay with SPIC, 1.93 fold enrichment (6-mer frequency, TF over GST control); in the assay with ELF4, 1.92 fold enrichment (6-mer frequency, TF over GST control); with ELK4, 1.55 fold enrichment (6-mer frequency, TF over GST control). For the same sequence, the binding signal with ETV2 was 2.11 fold enrichment (6-mer frequency, TF over GST control); with ELF3, 1.7 fold enrichment (6-mer frequency, TF over GST control); with CRX it was 2.04 fold enrichment (6-mer frequency, TF over GST control); with ETV1, 1.95 fold enrichment (6-mer frequency, TF over GST control); with ERF, 1.65 fold enrichment (6-mer frequency, TF over GST control); with ETV3L, 1.87 fold enrichment (6-mer frequency, TF over GST control). The binding signal with ETS2 was 1.86 fold enrichment (6-mer frequency, TF over GST control); with SPDEF it was 1.98 fold enrichment (6-mer frequency, TF over GST control); with ETV7 it was 1.7 fold enrichment (6-mer frequency, TF over GST control); in the assay with ELF5, 2.39 fold enrichment (6-mer frequency, TF over GST control); with ETV3, 2.09 fold enrichment (6-mer frequency, TF over GST control); with ETV6, 1.97 fold enrichment (6-mer frequency, TF over GST control).
